Screens as filed in PubChem BioAssay.
Rows were chosen to be rich in hits. Some 11% of all compounds tested hit in one or more screens of this group.
HPGD inh = qHTS Assay for Inhibitors of HPGD (15-Hydroxyprostaglandin Dehydrogenase). Potency, µM, without a hit: at the highest dose activity change, negative = inhibition, most hits filed as inhibitors. AID 894, 2007. 4.3% of 150,000 active. 15-hydroxyprostaglandin dehydrogenase [NAD(+)] (Homo sapiens), P15428. purified HPGD, NADH fluorescence kinetic, PGE2 substrate; also: potency is read from the fitted curve at half-maximal effect
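20 nM HPGD preincubated 15 min at room temperature with compound in 50 mM Tris-HCl pH 8, 0.01% Tween 20. Started with 1 mM NAD+ and 30 uM prostaglandin E2; NADH fluorescence (360/450 nm) read 5 times over 30-s intervals, last minus first.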
PNC assembly inh = High Content Assay for Compounds that inhibit the Assembly of the Perinucleolar Compartment | PC3M PTB-GFP, PNC prevalence imaging, 16 h; hits give low values | activity change (PNC), negative = inhibition, % at 10 µM | 3.1% of 140,000 active | AID 2417, 2010;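 active = readout at or below -70, meaning at least 70% loss of cells showing the perinucleolar compartment, a nuclear body marking cancer cells; inconclusive = readout between -30 and a set limit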;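 also: plate controls were DMSO wells for no effect and camptothecin positive control wells for full effect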
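Compounds are pinned in duplicate onto adhered PC3M cells stably expressing GFP-tagged PTB and incubated 16 h at 37 C. Cells are then fixed, nuclei stained with Hoechst, and PNC-positive cells counted.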
ALDH1A1 inh = qHTS Assay for Inhibitors of Aldehyde Dehydrogenase 1 (ALDH1A1) | Purified ALDH1A1, NADH fluorescence, propionaldehyde substrate | Potency, µM (doses to about 75.3 µM), for the others: top-dose activity, negative = inhibition, most hits filed as inhibitors | 7.3% of 220,000 active | AID 1030, 2008;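 also: potency is read from the fitted curve at half-maximal effect; plate controls were no enzyme wells and a reference inhibitor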
Target sequence (P00352 whole entry, looked up): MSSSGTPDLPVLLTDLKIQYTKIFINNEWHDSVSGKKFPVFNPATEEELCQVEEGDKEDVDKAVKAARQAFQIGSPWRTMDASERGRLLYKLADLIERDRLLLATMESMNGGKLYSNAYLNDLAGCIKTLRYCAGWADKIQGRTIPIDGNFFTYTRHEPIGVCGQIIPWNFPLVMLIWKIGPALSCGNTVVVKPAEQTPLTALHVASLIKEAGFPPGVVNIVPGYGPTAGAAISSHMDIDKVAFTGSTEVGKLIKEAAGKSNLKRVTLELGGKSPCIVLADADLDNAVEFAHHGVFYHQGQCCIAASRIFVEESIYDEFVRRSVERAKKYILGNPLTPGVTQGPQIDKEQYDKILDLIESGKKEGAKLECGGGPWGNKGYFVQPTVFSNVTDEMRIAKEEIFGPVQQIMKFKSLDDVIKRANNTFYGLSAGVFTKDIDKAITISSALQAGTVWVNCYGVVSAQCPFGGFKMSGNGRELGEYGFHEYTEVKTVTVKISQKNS
* marks the source's active call; other numbers are inactive results; [ ] = another dose, or the depositor's remark. Unless noted, calls follow the shape of the dose curve; as a rule, active = well fitted inhibition curve with a large enough effect (not every such curve was filed as active); inconclusive = small, poorly fitted or top-dose-only effect, or another doubt; inactive = no such curve, though single readings can be large or run the other way. Unless noted, % is scaled to controls: 0 for no effect and ±100 for the full control effect.

c1nnc(NCNc2nncs2)s1 was read as HPGD inh 1.1% and ALDH1A1 inh 5.9%[13.5 µM].
`O=C(NCc1ccco1)c1ccc(=O)oc1` gave PNC assembly inh -82.9* and ALDH1A1 inh 0.1%.
For Cc1ccc(-n2c(=O)c3sccc3n(Cc3cc(=O)n4ccccc4n3)c2=O)cc1F the results were HPGD inh inconclusive, PNC assembly inh -6.1 and ALDH1A1 inh inconclusive.
For Cc1cccc(CC(=O)Nc2cc(C)c3c(=O)oc4ccccc4c3n2)c1 the results were HPGD inh -20.6%, PNC assembly inh -27.8 and ALDH1A1 inh -5.7%.
For O=C(c1nn(Cc2ccccc2)c(=O)c2ccccc12)N1CCN(c2ccccn2)CC1 the results were HPGD inh -6.9%, PNC assembly inh 48.1 and ALDH1A1 inh inconclusive.
`COc1cccc(C(=O)NCCC2=CCCCC2)c1` gave HPGD inh 14.1µM*, PNC assembly inh -18.4 and ALDH1A1 inh inconclusive.
`O=C(Nc1ccccc1)Nc1nnc(SCc2ccc(Cl)cc2)s1` gave HPGD inh 0.6%, PNC assembly inh -17.7 and ALDH1A1 inh 10.9%.
`CNC(=S)N/N=C/c1cc(Br)cc(Br)c1O` gave HPGD inh inconclusive, PNC assembly inh inconclusive and ALDH1A1 inh 2.1%.
COc1ccc(-c2cc(C(=O)OC(C)C(=O)Nc3c(C)n(C)n(-c4ccccc4)c3=O)c3ccccc3n2)cc1 (configuration not stated) was read as HPGD inh inconclusive, PNC assembly inh -86.0* and ALDH1A1 inh inconclusive.
N#Cc1c(NC(=O)Cn2c(=O)oc3ccccc32)oc(-c2ccccc2)c1-c1ccccc1 was read as HPGD inh inconclusive, PNC assembly inh 27.7 and ALDH1A1 inh 12.6µM*.
Screening Cc1ccc(NC(=O)C2C(c3ccccc3)C2(Cl)Cl)c(C)c1 (configuration not stated) returned HPGD inh 28.2µM*, PNC assembly inh -7.9 and ALDH1A1 inh 5.0%.
For Cc1cccc(NC(=O)c2ccc3c(Cl)c4c(nc3c2)CCCC4)n1 the results were ALDH1A1 inh -0.7%.
For COc1ccc(N2CCCn3c2nc2c3c(=O)n(CCCc3ccccc3)c(=O)n2C)cc1 the results were HPGD inh -12.0%, PNC assembly inh 12.6 and ALDH1A1 inh -14.3%.
Screening Cc1ccc(C(=O)N2CCN(c3ccccc3)CC2)cc1C returned HPGD inh -10.4%, PNC assembly inh -107.1* and ALDH1A1 inh inconclusive.
For Fc1cccc(NC(=S)N2CCCCC2)c1 the results were HPGD inh -9.1%, PNC assembly inh 108.9 and ALDH1A1 inh -1.4%.
`COc1cc(NC(=O)c2cccs2)c(OC)cc1NC(=O)c1ccco1` gave HPGD inh inconclusive, PNC assembly inh -113.8* and ALDH1A1 inh inconclusive.
For COc1ccc(NC2C[C@H]3CCCC(=O)N4CC[C@@H](C2)[C@@H]34)cc1 (some centres not stated) the results were HPGD inh -0.1% and ALDH1A1 inh 4.0%.
`COC(=O)C1=C(C)NC(=O)NC1c1ccc(-c2ccc(F)cc2)o1` (configuration not stated) gave ALDH1A1 inh -8.1%.
`c1ccc(CSc2nnnn2-c2ccccc2)cc1` gave HPGD inh -20.3%, PNC assembly inh -25.3 and ALDH1A1 inh inconclusive.
For C/C(=N/Nc1ccc2ccccc2n1)c1ccccc1O the results were HPGD inh -9.0% and ALDH1A1 inh -2.5%[13.5 µM].
Screening Cc1ccc(S(=O)(=O)Nc2cccc(N(C)S(C)(=O)=O)c2)cc1[N+](=O)[O-] returned ALDH1A1 inh 15.8µM*.
CN(C)c1oc(-c2ccccc2[N+](=O)[O-])nc1C#N was read as ALDH1A1 inh 10µM*.
Screening CCC(OC(=O)c1nsc(Cl)c1Cl)C(=O)NC(C)(C)CC (configuration not stated) returned ALDH1A1 inh -0.8%.
`CN(C)c1ccc(C(=S)NCc2ccco2)cc1` gave HPGD inh inconclusive, PNC assembly inh -17.1 and ALDH1A1 inh 5.01µM*.
For CCC(C)(C)C1CCC(=NNC(=O)c2ccoc2C)CC1 (configuration not stated) the results were HPGD inh -22.6%, PNC assembly inh 26.0 and ALDH1A1 inh 25.1µM*.
Cn1ccc(C(=O)N2CCCc3ccccc32)n1 was read as HPGD inh 2.4%, PNC assembly inh -14.0 and ALDH1A1 inh 12.7%.
For CC(C)c1ccc(N(CC(=O)NCc2ccc(F)cc2)C(=O)c2csnn2)cc1 the results were ALDH1A1 inh 5.01µM*.
Screening COc1ccc(CN(CCC(c2ccccc2)c2ccc(OC(C)C)cc2)C(=O)CCl)cc1OC (configuration not stated) returned HPGD inh inconclusive, PNC assembly inh inconclusive and ALDH1A1 inh 10µM*.
C#CCCCO/N=C1/C[C@@H](O)[C@@H](O)[C@@H]2[C@@H]3C(=O)N([C@@H](C)c4ccccc4)C(=O)[C@H]3CC[C@H]12 was read as ALDH1A1 inh 10.1%[13.5 µM].
For CCOC(=O)CNC(=O)CN1CCCN(S(=O)(=O)c2ccc(Br)s2)CC1 the results were HPGD inh -7.5%, PNC assembly inh 9.5 and ALDH1A1 inh inconclusive.
For OCCNCCO the results were HPGD inh -13.7% and ALDH1A1 inh inconclusive.
For CC(C)c1ccc(N=C2N=C(N)c3ccccc32)cc1 the results were ALDH1A1 inh 5.7%.
Nn1c(SCC(=O)NCc2ccccc2)nnc1C1CC1 was read as HPGD inh -18.1%, PNC assembly inh 28.6 and ALDH1A1 inh -10.3%.
For Nc1nc(NCC2CCCO2)nc(NCC2CCCO2)c1[N+](=O)[O-] (configuration not stated) the results were HPGD inh -5.4%, PNC assembly inh 63.7 and ALDH1A1 inh inconclusive.
For CC#CCN1c2ccccc2[C@]23C[C@@H](C(=O)OC)N(S(=O)(=O)c4ccc(C#N)cc4)C2=NC(C(=O)OC)=C(C(=O)OC)[C@H]13 the results were HPGD inh -8.3% and ALDH1A1 inh 6.0%[13.5 µM].
For COc1cc(C2=N/C(=C\c3ccccc3)C(=O)O2)cc(OC)c1OC the results were HPGD inh -19.9% and ALDH1A1 inh inconclusive.
COC(=O)CC1=NN(c2ccccc2)C(=O)/C1=C\c1ccc(OC)cc1 was read as HPGD inh 14.1µM*, PNC assembly inh 19.4 and ALDH1A1 inh inconclusive.
CSC1=NCCN1C(=O)c1ccc2c(c1)OCO2 was read as PNC assembly inh -16.3 and ALDH1A1 inh 11.2µM*.
CCN(CC)S(=O)(=O)c1ccc(N2C(=O)Nc3ccccc3N2O)cc1 was read as HPGD inh -1.6%, PNC assembly inh 53.8 and ALDH1A1 inh 7.7%.
For Cc1ccc2nc(SCC(=O)NCC3CCCO3)c(C#N)cc2c1 (configuration not stated) the results were HPGD inh 6.31µM*, PNC assembly inh 16.2 and ALDH1A1 inh 5.3%.
`CCN(CC)Cc1c(O)ccc2c(=O)c(Oc3ccccc3OC)coc12` gave HPGD inh inconclusive, PNC assembly inh -80.1* and ALDH1A1 inh inconclusive.
For CC12CC3OS(=O)OC3CC3C4C(C(OCc5ccccc5)C31)C42 (configuration not stated) the results were ALDH1A1 inh 8.4%[13.5 µM].
COc1ccc(-n2nc(C(C)=O)c(=O)[nH]c2=O)cc1 was read as ALDH1A1 inh -1.3%.
